Bioassay records from PubChem BioAssay.
V-ATPase pH: regulators of yeast V-ATPase proton pumping, primary screen, pHLuorin cytosolic pH fluorescence; S. cerevisiae; response, % at 10 µM; actives 0.37% (n = 350,000); AID 504577, 2011; in the data active = response mostly above about 7.3%, no sharp cut-off; inactive = mostly below about 5.4%; note: actives read high
Efflux pump mplx: inhibitors of Candida efflux pumps in yeast, primary screen, S. cerevisiae, Nile Red, multiplex. actives 0.44% (n = 330,000). inhibition, % at 10 µM. S. cerevisiae Candida pump triplex. AID 485275, 2010;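 active = plate passing quality check with inhibition over a set limit, or well fluorescence over plate mean plus 4 SD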;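 note: Nile Red retained in pooled yeast measured as flow cytometry median fluorescence; higher means more Nile Red kept so more efflux inhibition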
NPR2 activator: human GC-B receptor activators, primary screen, HEK293 GC-B cells, cGMP TR-FRET, EC30 CNP; actives 0.11% (n = 370,000); 0% at EC30 CNP, 100% saturating CNP; activation, % at 10 µM; AID 1920062, 2024;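 active = activation at 10 µM reaching about 35% in either raw or pattern-adjusted values, limit read from the data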
Rce1 inhib: yeast Rce1p protease inhibitors, primary screen, biochemical, fluorescence, cell-free homogeneous. actives 0.27% (n = 290,000). calls only. CAAX prenyl protease 2 (Saccharomyces cerevisiae (strain ATCC 204508 / S288c)), Q03530. yeast membranes, quenched prenylated peptide cleavage fluorescence;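 active = fall in fluorescence gain of 50% or more versus controls, with final raw signal at or below 3038400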
Target sequence (Q03530 whole entry, looked up): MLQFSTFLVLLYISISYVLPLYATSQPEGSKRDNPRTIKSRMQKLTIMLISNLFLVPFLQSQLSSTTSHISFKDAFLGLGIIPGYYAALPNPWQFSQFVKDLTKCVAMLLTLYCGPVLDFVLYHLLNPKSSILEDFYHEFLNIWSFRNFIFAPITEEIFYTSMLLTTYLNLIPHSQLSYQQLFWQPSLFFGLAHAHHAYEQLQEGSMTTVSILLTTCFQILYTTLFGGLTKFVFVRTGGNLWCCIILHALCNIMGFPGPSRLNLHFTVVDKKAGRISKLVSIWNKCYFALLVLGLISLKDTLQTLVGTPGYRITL
NSD2 HMT inh: NSD2 histone methyltransferase inhibitors, primary screen, biochemical, AlphaScreen, single concentration, set 2; Histone-lysine N-methyltransferase NSD2 (Homo sapiens), O96028; NSD2 peptide methylation, 120 min; inhibition, % at 12.5 µM; actives 0.54% (n = 310,000); in the data active = inhibition above about 50%
NPR1 activator: GC-A stimulated cGMP production enhancers – HEK293 GC-A cells, cGMP TR-FRET, EC30 ANP, primary screen. Atrial natriuretic peptide receptor 1 (Homo sapiens), P16066. 0% at EC30 ANP, 100% saturating ANP. activation, % at 10 µM. actives 0.14% (n = 370,000); in the data active = activation above about 40%
VATPase regulator: yeast V-ATPase proton pumping modulators, confirmation, S. cerevisiae, pH-sensitive GFP, second cherry-pick. shares compounds with V-ATPase pH. S. cerevisiae pHLuorin cytosolic pH, V-ATPase proton transport. response, % at 10 µM. actives 2% (n = 980). AID 602197, 2012; in the data active = response above about 24%
Each line names hits and unclear results; the compound was inactive in the other large screens (follow-up assays come after a bar, where shown). Sampled rows, rich in hits. Any-hit rate of the full collection: about 1.6%.

O=[N+]([O-])c1cccc2[nH]c(CNc3nc(N4CCOCC4)nc4c3ncn4-c3ccsc3)nc12	none (no result: V-ATPase pH, Efflux pump mplx, Rce1 inhib)
CC1=CC2(C(Cc3ccccc3)N(CC3CC3)C(=NC(=O)c3ccccc3)N2C(=O)OCc2ccccc2)n2c(=O)n(-c3ccccc3)c(=O)n2C1 (stereo not given)	none (no result: V-ATPase pH, Efflux pump mplx, Rce1 inhib, NSD2 HMT inh)
O=S1(=O)c2c(cccc2N2CCSCC2)Oc2ccccc2CN1Cc1cn(Cc2ccc(C(F)(F)F)cc2)nn1	none (no result: V-ATPase pH, Efflux pump mplx, Rce1 inhib, NSD2 HMT inh)
CC1CCC2(CC1)CCN(CCCOC(=O)NCc1ccc(Cl)cc1)C2=O (stereo not given)	none (no result: V-ATPase pH, Efflux pump mplx, Rce1 inhib, NSD2 HMT inh)
N#C/C(=C(/O)COc1ccc(Br)cc1)c1nnc2n1CCCCC2	V-ATPase pH 7.5 | VATPase regulator inactive
COC(=O)N1C(=O)[C@@](c2ccc(Cl)cc2)(C(C)C)N1C(=O)OC	none (no result: V-ATPase pH, Efflux pump mplx, NPR2 activator, Rce1 inhib, NPR1 activator)
COC(=O)[C@]12C[C@H](CC(=O)NCCc3ccccc3OC)C(=O)N(Cc3ccco3)C1=C[C@H](COCc1ccccc1)O[C@@H]2C	none (no result: V-ATPase pH, Efflux pump mplx, Rce1 inhib, NSD2 HMT inh)
O=S1(=O)CC2c3ccccc3CN2CN1Cc1ccccc1 (stereo not given)	none (no result: V-ATPase pH, Efflux pump mplx, Rce1 inhib, NSD2 HMT inh)
O=C(/C=C/c1cccc(F)c1)Nc1cc(S(=O)(=O)N2CCOCC2)ccc1N1CCCC1	V-ATPase pH 6.5 | VATPase regulator inactive
CCCNC(=O)C[C@H]1CC[C@H]2[C@@H](COc3ccc(NC(=O)c4cncs4)cc3C(=O)N2C)O1	none (no result: V-ATPase pH, Efflux pump mplx, Rce1 inhib, NSD2 HMT inh)
COc1ccc2nc(C)cc(SCC(=O)N/N=C/c3ccco3)c2c1	none
CC(C)(C)n1ncc2c(=O)n(CC(=O)N3CCCC3)cnc21	none
CCOC(=O)c1ccc(NC(=O)COc2ccccc2CNCCc2ccccc2)cc1	V-ATPase pH 14 | VATPase regulator inactive
O=C(Nc1ccc2oc(-c3cccnc3)nc2c1)c1ccc([N+](=O)[O-])o1	V-ATPase pH 11 (no result: Efflux pump mplx) | VATPase regulator inactive
Cc1ccnc(NC(=O)c2ccc(Cl)c(NC(=O)c3ccccc3F)c2)c1	none (no result: V-ATPase pH, Efflux pump mplx, NPR2 activator, Rce1 inhib, NPR1 activator)
FC(F)(F)c1ccc2nc(CNc3nc(N4CCOCC4)nc4c3ncn4-c3ccsc3)[nH]c2c1	none (no result: V-ATPase pH, Efflux pump mplx, Rce1 inhib, NSD2 HMT inh)
CN1/C(=C\C(=S)NC(=O)c2ccc([N+](=O)[O-])cc2)C(C)(C)c2ccccc21	V-ATPase pH 13 | VATPase regulator inactive
Cc1ccc(C)c(SCC(=O)NC2CCS(=O)(=O)C2)c1 (stereo not given)	V-ATPase pH 12 (no result: Efflux pump mplx, Rce1 inhib) | VATPase regulator inactive
COC(=O)c1cc(-c2cc(F)cc(OC)c2)c(=O)n2c1CCC2	none (no result: V-ATPase pH, Efflux pump mplx, Rce1 inhib, NSD2 HMT inh)
O=C1OCCC1Sc1nnc(-c2ccccc2)o1 (stereo not given)	none | VATPase regulator inactive
COc1ccc(N2C[C@H](CSC)[C@@H](CC(=O)Nc3ccccc3)C2=O)cc1	V-ATPase pH 7.0 (no result: Efflux pump mplx, Rce1 inhib, NSD2 HMT inh) | VATPase regulator inactive
COc1cccc(/C=C/C(=O)Nc2cc(S(=O)(=O)N3CCOCC3)ccc2OC)c1	V-ATPase pH 12 (no result: Efflux pump mplx, Rce1 inhib) | VATPase regulator inactive
O=C(CSc1nnc(-c2ccccc2)o1)NC1CCS(=O)(=O)C1 (stereo not given)	none | VATPase regulator inactive
CCOc1ccc(NC(=O)/C(C#N)=C/c2cn(CC(=O)O)c3ccccc23)cc1	V-ATPase pH 7.1 | VATPase regulator inactive
COc1ccc(C(=S)N2CCN(C)CC2)cc1Br	V-ATPase pH 8.0 | VATPase regulator inactive
O=C(CSc1nnc(-c2ccccc2)o1)NC1CC1	none (no result: Rce1 inhib) | VATPase regulator inactive
COc1ccc(NC(=S)N2CCN(C/C=C/c3ccccc3)CC2)c(OC)c1	V-ATPase pH 12 (no result: Rce1 inhib) | VATPase regulator inactive
Cc1ccc(C(=O)C2CCOC(C)(C)C2)cc1 (stereo not given)	V-ATPase pH 12 | VATPase regulator inactive
O=C(Nc1ccccc1OC(=O)c1ccccc1)c1ccccc1	V-ATPase pH 15 (no result: Efflux pump mplx, Rce1 inhib, NSD2 HMT inh) | VATPase regulator inactive
CCCC(=O)Nc1sc2c(c1C#N)CC(C)(C)NC2(C)C	none
O=C(O)CC1NC(=S)N(Cc2ccccc2)C1=O (stereo not given)	none (no result: V-ATPase pH, Efflux pump mplx, Rce1 inhib)
COC(=O)c1sc(-c2ccc(Cl)cc2)cc1NC(=O)COCC(=O)O	none
Cn1c(=O)cc(OCCCC(=O)Nc2cc(-c3cn[nH]c3)ccn2)c2ccccc21	none (no result: V-ATPase pH, Efflux pump mplx, Rce1 inhib, NSD2 HMT inh)
CCC[C@H]1[C@@H](OC(=O)NCc2ccc(Cl)c(Cl)c2)CC[C@@]23CCCN2C(=O)CCC[C@@H]13	none (no result: V-ATPase pH, Efflux pump mplx, Rce1 inhib, NSD2 HMT inh)
O=C(Nc1cccc(C(=O)O)c1)/C(=C\c1ccc2c(c1)OCO2)NC(=O)c1ccc(Br)o1	V-ATPase pH 7.5 | VATPase regulator inactive
CCC1CCCCN1S(=O)(=O)c1ccc(NC(=O)c2ccncc2)cc1 (stereo not given)	none
CC(=O)Nc1cccc(C(=O)OC(C)C(=O)NC(=O)NC2CCCCC2)c1 (stereo not given)	V-ATPase pH 11 (no result: Rce1 inhib) | VATPase regulator inactive
COc1ccc(-n2c(SCC(=O)Nc3ccc(S(=O)(=O)Nc4nccs4)cc3)nnc2-c2ccccc2)cc1	none (no result: V-ATPase pH, Efflux pump mplx, Rce1 inhib)
CC(C)c1ccc(N(CC(=O)NC2CCCC2)C(=O)CCC(=O)Nc2ccccn2)cc1	V-ATPase pH 15 | VATPase regulator inactive
CN(Cc1ccccc1F)c1nc(-c2cccnc2)nc2ccccc12	none (no result: Rce1 inhib)
CCOC(=O)c1nn(-c2ccccc2)c(=O)c2c(N)scc12	none (no result: Rce1 inhib)
Cc1cccc(CCNC(=O)c2ccc(Sc3ccccc3Cl)c([N+](=O)[O-])c2)c1	none (no result: V-ATPase pH, Efflux pump mplx, Rce1 inhib)
CC(C)(C)OC(=O)N1CCC(c2ccc[nH]2)(c2c[nH]c3ccccc23)CC1	none (no result: V-ATPase pH, Efflux pump mplx, Rce1 inhib, NSD2 HMT inh)
Cc1ccc(C(=O)CCC(=O)N2CCN(c3ccccc3O)CC2)cc1	V-ATPase pH 11 | VATPase regulator inactive
CCc1sc(C(=O)NCc2ccco2)cc1Br	none
CCS(=O)(=O)NCC(c1cccnc1)N1CCN(c2ccc(OC)cc2)CC1 (stereo not given)	none
Cc1ccc(CN2CCCCC(NC(=O)Nc3cccc([N+](=O)[O-])c3)C2=O)cc1 (stereo not given)	none (no result: V-ATPase pH, Efflux pump mplx, Rce1 inhib, NSD2 HMT inh)
CCC(C)NCCOCCOc1ccc(C)cc1Br (stereo not given)	V-ATPase pH 36 | VATPase regulator inactive
Cc1ccc(C(=O)NNC(=O)CCn2nnc3ccccc32)cc1	V-ATPase pH 11 | VATPase regulator inactive
COc1cc(C2NC(=O)NC(C)=C2C(=O)OCc2ccc(C)cc2)cc(OC)c1O (stereo not given)	V-ATPase pH 9.5 | VATPase regulator inactive
C#CCNC(=O)C1=C[C@H](C(C)(C)C)C[C@H](OCCCCO)O1	V-ATPase pH 16 (no result: NSD2 HMT inh) | VATPase regulator inactive
